About 2,000 (0.91%) of roughly 220,000 compounds were called active. Not shown: some 2% with an inconclusive outcome. These entries were drawn from the full list. Entries with a potency or affinity are not part of this list. Values without a mark were called inactive. Cut-off read from the data, not from the text of the source: inconclusive = inhibition above about 80% without an active follow-up result; inactive = below that; test concentration not stated here.

This experiment is described as follows: M. tuberculosis H37Rv growth inhibitors, H37Rv strain (AID 1626).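 Note: bacteria incubated seven days before Alamar blue readout; 0% = bacteria only wells and 100% = bacteria with antibiotic wells.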 Particulars: hits give high values, concentration not given here.
Turning to `Cc1ccc(N=CC=C2OC(C)(C)C(C)(C)O2)c(C)c1`, the inhibition (usually the drop in the measured response relative to a control, in per cent) was -2.12%. The value for `CC(=O)C1=C(O)C(=O)N(CCc2c[nH]c3ccccc23)C1c1cccc(O)c1` (stereo unspecified) was 1.15%; that for `CC(C)=CC(=O)Nc1ccc2c(c1)OCO2` was -4.24%. The value for `CS(=O)(=O)N(CC(=O)Nc1cccc([N+](=O)[O-])c1)c1ccccc1` was -4.25%; that for `Cn1c(=O)n(Cc2ccccc2)c2ccccc21` was -7.14%. The same measure for `COc1ccc(-c2nnc(Nc3nc4c(OC)cccc4s3)o2)c(OC)c1`: 3.73%; for `NNc1nc2c(F)cccc2s1`: 8.41%.

As for `Fc1cccc2sc(Nc3nc4c(F)cccc4s3)nc12`, the inhibition was 43%. The value for `COc1cccc2sc(Nc3nnc(-c4ccccc4Cl)o3)nc12` was 52.8%; that for `COc1ccccc1-c1nnc(Nc2nc3c(OC)cccc3s2)o1` was 8.74%.

Regarding `COc1cccc2sc(Nc3nnc(-c4cccs4)o3)nc12`, the inhibition was -3.65%. The value for `O=C(COC(=O)c1cccc2ccccc12)NCC1CCCO1` (stereo unspecified) was -2.85%. For the compound `CCn1cc(C2C3=C(CC(C)(C)CC3=O)N(c3ccccc3)C3=C2C(=O)CC(C)(C)C3)c(C)n1`, the inhibition is -3.23%. The value for `CCC1=C(OC(=O)N(CC)CC)N2C(=O)OC(=NCCOC)[C@]2(Cc2ccccc2)[C@H]2C1=CC[C@H]1C(=O)NC(=O)[C@H]12` was 10.1%. The same measure for `O=C(NC1CCCCC1)c1nn2c(C(F)(F)F)cc(-c3ccco3)nc2c1Br`: 1.53%; for `COCCn1c(SCC(=O)Nc2ccccc2OC)nc2c(oc3ccccc32)c1=O`: 3.65%; for `COc1ccc(SCCC(=O)NCc2ccncc2)cc1`: -7.49%. Turning to `Cc1cccc(N2CCN(C(=O)c3cccc(N4C(=O)C5CC=CC(C)C5C4=O)c3)CC2)c1C` (stereo unspecified), the inhibition was -7%. The value for `COc1ccc(C2C(C(=O)Nc3ccc(F)cc3)=C(C)Nc3nc(CCCO)nn32)cc1` (stereo unspecified) was -9.75%; that for `O=C1c2ccccc2-c2nnc(-c3ccccc3)cc21` was -2.39%; that for `CCc1ccc2c(c1)C(=O)c1ccccc1C2=O` was 7.07%.

With `CC(C)(C)c1ccc2c(c1)C(=O)c1ccccc1C2=O`, the inhibition is 7.48%. On to `Cc1ccc(-c2ccc3c(c2)S(=O)(=O)c2ccccc2C3=O)cc1`, for which the inhibition is -4.26%.

As to `Nc1ccc2c(c1)CC(=O)c1ccccc1S2`, the inhibition was 9.71%.

On to `Nc1ccc2c(c1)CCC2=O`, for which the inhibition was -8.13%. The value for `O=C(OCC(=O)N1CCN(C(=O)c2ccco2)CC1)c1cccc(S(=O)(=O)N2CCc3ccccc32)c1` was 2.78%.

Source of the values: PubChem BioAssay AID1626 (SRMLSC, 2009).
